Most compounds without a hit are left out; they make up all but 2.1% or so of the library.
D2 antagonist: antagonists of human D2 dopamine receptor | P14416 | HEK293 TREx D2 cells, calcium flux, dopamine EC80 | inhibition, % at 10 µM | 2% of 340,000 active; in the data active = inhibition above about 30%; inactive = below that, where a call was filed
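Overnight-induced (tetracycline, 30 C) HEK293 T-REx cells carrying force-coupled D2 receive a no-wash calcium dye, then compound, then EC80 dopamine at 180 s; signals are read kinetically throughout.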
D2 ag-1: agonists of human D2 dopamine receptor | P14416 | HEK293 T-REx D2 cells, calcium flux agonist mode | activation, % at 2 µM | 0.53% of 340,000 active | AID 485358;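 active = activation over 3 SD above normal in the single-dose calcium agonist read, cut at about 30% in these data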
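HEK293 Trex D2 cells, tetracycline-induced, o/n 30 C 5% CO2; no-wash Ca dye, RT 30–90 min; 10-cycle baseline, 23 nl cpd added, kinetic Ca read 180 s; agonist hits = positive Ca response.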
D2 PAM-1: positive allosteric modulators of human D2 dopamine receptor; P14416; DiscoveRx D2 beta-arrestin cells, luminescence, 90 min; 100% = 57 uM dopamine signal; potentiation, % (test concentration not listed); 0.23% of 360,000 active; AID 624464; in the data active = potentiation above about 50%; inconclusive = mostly about 30% to 49%
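PathHunter D2 cells, attached overnight at 37 deg C, received compound in DMSO plus dopamine at EC20 (50 nM final) for 90 min at 37 deg C. Beta-arrestin recruitment was read as luminescence after 1 h with detection reagent at ambient temperature.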
D2 ag-2: human D2 receptor agonism in beta-arrestin assay; P14416; DiscoveRx PathHunter D2 beta-arrestin, luminescence, 90 min; 100% = 57 uM dopamine signal; activation, % (test concentration not listed); 0.084% of 360,000 active; in the data active = activation above about 40%; inconclusive = between about 15% and that limit
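Agonist mode: compounds alone added to overnight-plated D2 PathHunter cells for 90 min at 37 C, with 57 uM final dopamine (EC100) defining full response. Beta-arrestin recruitment detected by chemiluminescent reagent, read after 1 h at ambient temperature.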
LDHA inh: LDHA (human) enzyme inhibition. activity change, % (values are at about 110 or 230 µM). P00338. 0.15% of 480,000 active. purified LDHA, NADH/diaphorase-resazurin fluorescence; hits give low values; in the data active = activity change below about -30%; inconclusive = mostly about -25% to -30%
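Resorufin fluorescence (ex540/em590), read at 0 and 20 min after diaphorase/resazurin addition, reports the NADH left after a 5 min room-temperature reaction of 2 nM human LDH5 with 0.06 mM NADH and 0.2 mM pyruvate.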
D2 PAM-2: positive allosteric modulators of human D2 dopamine receptor | HEK293 T-REx D2, calcium flux, EC20 dopamine potentiation | potentiation, % at 10 µM | 0.34% of 340,000 active;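 active = potentiation over 3 SD above the plate norm, cut at about 30% in these data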
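Potentiation of an EC20 dopamine calcium response is measured in a force-coupled, tetracycline-inducible Hek293 Trex D2 line. Compound-only kinetic reads over 180 s flag agonists before dopamine addition.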
D3 arrestin ag: D3 receptor agonism confirmed, beta-arrestin readout | shares compounds with D2 ag-1 | DiscoveRx D3 beta-arrestin cells, luminescence, 90 min | AID 720506 | Potency, µM (highest dose often 76.9 µM), hits mostly activators | 4% of 2,300 active; note: nearly all actives have a fitted effect of over 70% in size
Target sequence (P35462 whole entry, looked up): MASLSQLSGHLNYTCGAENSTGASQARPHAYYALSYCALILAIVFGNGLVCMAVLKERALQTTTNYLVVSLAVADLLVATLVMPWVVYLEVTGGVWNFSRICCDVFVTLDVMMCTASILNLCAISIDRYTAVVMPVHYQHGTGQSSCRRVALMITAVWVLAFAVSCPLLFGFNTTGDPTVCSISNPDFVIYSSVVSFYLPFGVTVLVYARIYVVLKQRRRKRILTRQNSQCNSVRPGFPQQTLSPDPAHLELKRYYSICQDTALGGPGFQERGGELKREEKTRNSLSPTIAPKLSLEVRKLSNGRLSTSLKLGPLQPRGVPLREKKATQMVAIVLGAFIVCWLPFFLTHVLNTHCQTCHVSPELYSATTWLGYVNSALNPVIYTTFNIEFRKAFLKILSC
D2 ag-3: activates human D2 dopamine receptor in D3 counterscreen; 5.9% of 2,300 active; Potency, µM (doses to about 76.9 µM), usual class: activators; shares compounds with D2 ag-1; DiscoveRx PathHunter D2 beta-arrestin, luminescence, 90 min; response scale: percent relative to full dopamine signal; note: nearly all actives have a fitted effect of over 70% in size
A number is an active result; ! = not confirmed by another sample. Unless noted, calls come from the whole dose curve; as a rule, active = well fitted activation curve with a large enough effect; inconclusive = small, poorly fitted or top-dose-only effect; inactive = flat fitted curve, though single readings scatter.

Screening COc1cccc(NC(=O)CCN2C(=O)c3ccc([N+](=O)[O-])cc3C2=O)c1 returned D2 antagonist inactive, D2 ag-1 inactive, D2 PAM-1 inconclusive, D2 ag-2 inconclusive, LDHA inh inactive and D2 PAM-2 inactive.
O=C(NCCOc1ccccc1)C1CCN(C(=O)Nc2ccccc2)CC1 was read as D2 PAM-1 inactive, D2 ag-2 inactive and LDHA inh inactive.
For CC(=O)Nc1ccc(/C=N/N2C(=O)NC(C)(c3ccc(OC(F)F)cc3)C2=O)cc1 (stereo not drawn) the results were D2 antagonist 46.7, D2 ag-1 37.0, D2 PAM-1 inactive, D2 ag-2 inactive, LDHA inh inactive, D2 PAM-2 inactive, D3 arrestin ag inactive and D2 ag-3 inactive.
`Nc1nonc1-n1nnc(C(=O)N/N=C/c2ccc3c(c2)OCO3)c1-c1ccccc1` gave D2 antagonist 38.6, D2 ag-1 inactive, D2 PAM-1 inactive, D2 ag-2 inactive, LDHA inh inactive, D2 PAM-2 inactive, D3 arrestin ag inconclusive and D2 ag-3 inactive.
For O=C(c1ccc(C(F)(F)F)cc1)C1CCCN(C(=O)Cn2cncn2)C1 (stereo not drawn) the results were D2 antagonist inactive, D2 ag-1 inactive, D2 PAM-1 inactive, D2 ag-2 inactive, LDHA inh inactive, D2 PAM-2 inactive, D3 arrestin ag inactive and D2 ag-3 inactive.
`OC(CN1CCN(Cc2ccc3c(c2)OCO3)CC1)c1c[nH]c2ccccc12` (stereo not drawn) gave D2 antagonist inactive, D2 ag-1 inactive, D2 PAM-1 inactive, D2 ag-2 inactive, LDHA inh inactive and D2 PAM-2 inactive.
`CN(C)S(=O)(=O)c1ccc(Cl)c(NC(=O)CN2CCc3ccccc3C2)c1` gave D2 antagonist 87, D2 ag-1 61, D2 PAM-1 inactive, D2 ag-2 64, LDHA inh inactive, D2 PAM-2 inactive, D3 arrestin ag 10µM and D2 ag-3 14µM.
Screening COc1ccc(S(=O)(=O)Nc2ccccc2OC)cc1NC(=O)Cc1cccs1 returned D2 antagonist inactive, D2 ag-1 inactive, D2 PAM-1 inactive, D2 ag-2 inactive, LDHA inh inactive and D2 PAM-2 inactive.
CCSc1nc2c(c(=O)[nH]1)C(C(C)C)C(C#N)=C(N)O2 (stereo not drawn) was read as D2 antagonist inactive, D2 ag-1 45.2, D2 PAM-1 inactive, D2 ag-2 inactive, LDHA inh inactive, D2 PAM-2 inactive, D3 arrestin ag inactive and D2 ag-3 inactive.
Cn1c(=O)cc(SCC(=O)N2CCN(Cc3ccc4c(c3)OCO4)CC2)c2ccccc21 was read as D2 antagonist 41, D2 ag-1 38, D2 PAM-1 inactive, D2 ag-2 inactive, LDHA inh inactive, D2 PAM-2 inactive, D3 arrestin ag inactive and D2 ag-3 inactive.
For Cc1cccc(NC(=O)N2CCc3ccccc3C2)c1C the results were D2 antagonist inactive, D2 ag-1 inactive, D2 PAM-1 inactive, D2 ag-2 inactive, LDHA inh inactive, D2 PAM-2 inactive, D3 arrestin ag inactive and D2 ag-3 inactive.
Cc1cccc(N/C=C/C(=O)c2cccs2)c1C was read as D2 antagonist inactive, D2 ag-1 inactive, D2 PAM-1 inactive, D2 ag-2 inactive, LDHA inh inactive and D2 PAM-2 inactive.
COC(=O)CN(c1ccccc1F)S(=O)(=O)c1ccccc1 was read as D2 antagonist inactive, D2 ag-1 inactive, D2 PAM-1 inactive, D2 ag-2 inactive, LDHA inh inactive and D2 PAM-2 inactive.
CCOC(=O)CSc1nnc(CNC(=O)c2cccc(C)c2)n1-c1ccccc1OC was read as D2 PAM-1 inactive, D2 ag-2 inactive, LDHA inh inactive and D2 PAM-2 inactive.
Screening COc1ccccc1N1CCN(S(=O)(=O)c2ccc(-n3cnnn3)cc2)CC1 returned D2 antagonist inactive, D2 ag-1 inactive, D2 PAM-1 inactive, D2 ag-2 inactive, LDHA inh inactive and D2 PAM-2 inactive.
COc1ccc(/C=N/NC(=O)c2nnn(-c3nonc3N)c2CN(C)C2CCCCC2)cc1 was read as D2 antagonist inactive, D2 ag-1 55.6, D2 PAM-1 inactive, D2 ag-2 inactive, LDHA inh inactive, D2 PAM-2 inactive, D3 arrestin ag inactive and D2 ag-3 inactive.
Cc1[nH]nc2c1C(c1ccsc1)C1=C(CC(C)(C)CC1=O)N2 (stereo not drawn) was read as D2 antagonist inactive, D2 ag-1 41.7, D2 PAM-1 inactive, D2 ag-2 inactive, LDHA inh inactive, D2 PAM-2 inactive, D3 arrestin ag inactive and D2 ag-3 inactive.
For O=C(Nc1cc([N+](=O)[O-])ccc1O)c1cccc([N+](=O)[O-])c1 the results were D2 antagonist inactive, D2 ag-1 inactive, D2 PAM-1 inactive, D2 ag-2 inactive, LDHA inh inactive and D2 PAM-2 inactive.
`CCn1cc([N+](=O)[O-])c(C(=O)Nc2ccn(Cc3ccccc3F)n2)n1` gave D2 antagonist inactive, D2 ag-1 inactive, D2 PAM-1 inactive, D2 ag-2 inactive, LDHA inh inactive and D2 PAM-2 inactive.
Screening CCc1ccc(C2=CC(c3ccccc3C)n3nnnc3N2)cc1 (stereo not drawn) returned LDHA inh inactive.
Cc1c(Cc2ccccc2)sc(/N=C/c2ccc3ccccc3c2)c1C(N)=O was read as D2 antagonist inactive, D2 ag-1 inactive, D2 PAM-1 inactive, D2 ag-2 inactive, LDHA inh inactive and D2 PAM-2 inactive.
`CC(=O)c1ccc(NCC(=O)N2N=C(c3ccc(C)o3)CC2c2ccco2)cc1` (stereo not drawn) gave LDHA inh inactive.
For CCN(CC(=O)Nc1ccccc1C(F)(F)F)Cc1coc(-c2ccc(C)cc2C)n1 the results were LDHA inh inactive.
`CC1(C)CC(=O)C(N=Nc2ccc3ncsc3c2)=C(O)C1` gave D2 antagonist inactive, D2 ag-1 inactive, D2 PAM-1 inactive, D2 ag-2 inactive, LDHA inh inactive and D2 PAM-2 inactive.
O=C(O)/C=C\C(=O)NC(Cc1ccccc1)C(=O)O (stereo not drawn) was read as LDHA inh inactive.
`c1ccc(C2CCC(N3CCN(c4ccccc4)CC3)CC2)cc1` (stereo not drawn) gave D2 antagonist inactive, D2 ag-1 64.0, D2 PAM-1 inactive, D2 ag-2 inactive, LDHA inh inactive, D2 PAM-2 inactive, D3 arrestin ag inactive and D2 ag-3 inactive.
Screening CCN(CC)c1ccc(NC(=S)NC(=O)Cc2ccccc2)cc1 returned D2 antagonist 77, D2 ag-1 73, D2 PAM-1 inactive, D2 ag-2 inactive, LDHA inh inactive, D2 PAM-2 inactive, D3 arrestin ag inactive and D2 ag-3 inactive.
For Cc1ccc(S(=O)(=O)NCCC(=O)N2CCN(S(=O)(=O)c3ccccc3)CC2)cc1C the results were D2 antagonist inactive, D2 ag-1 inactive, D2 PAM-1 inactive, D2 ag-2 inactive, LDHA inh inactive and D2 PAM-2 inactive.
For CN(C)c1ccc(NCc2cccc(Br)c2)cc1 the results were LDHA inh inactive.

High-throughput results: PubChem BioAssay, National Center for Advancing Translational Sciences (NCATS)
